# IL-2 act = qHTS of IL-2 Activators. IL-2 activation reporter assay, cell-based qHTS; stimulated with anti-CD3/CD4/CD28 beads; in transgenic mouse T cells. activation, % (series mostly up to about 46 µM). 360,000 compounds, 0.065% hits. AID 652025, 2013; in the data active = activation above about 50%; inconclusive = mostly about 30% to 49%; note: 0% is about no effect
#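 Readout is EGFP and DsRed signal by fluorescent plate cytometry after 18 h at 37 degrees C. Transgenic mouse T cells (750/well) received compound for 60 min before bead stimulation (anti-CD3, anti-CD4, anti-CD28); memory T cells served as non-tolerant control.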
# A549 viability = Nrf2 qHTS screen for inhibitors: counterscreen for cytotoxicity. 390,000 compounds, 0.16% hits. A549 ARE-Fluc cells, CellTiter-Fluor viability, 18-24 h. AID 504648, 2011. Potency, µM (doses to about 46 µM), without a hit: top-dose activity change, negative = cytotoxicity, usual class: inhibitors; note: potency is the fitted concentration of half-maximal effect; % is set by controls: 0 for no effect and ±100 for the full control effect
#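 Cytotoxicity counterscreen: CellTiter-Fluor fluorescence was measured in A549 ARE_Fluc cells after 18-24 h of compound exposure in a concentration series. The subsequent BugLite luminescent read reports ARE-luciferase activity.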
# Nrf2 ARE act = qHTS of Nrf2 Activators; AREc32 ARE-luciferase reporter (MCF7-derived line), luminescence, 24 h; Potency, µM (highest dose often 46.1 µM), for the others: at the top dose activation, usual class: activators; 410,000 compounds, 0.31% hits; AID 624171, 2012; note: potency is the fitted concentration of half-maximal effect; % of control where 0% means no effect; nearly all actives have a fitted effect of over 65% in size
#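 ARE activation measured as luciferase luminescence (Steady-Glo, 30 min RT) in AREc32_Fluc cells after 24 hr compound exposure at 37 deg C, 5% CO2; cells seeded overnight at 1000/well in OPTI-MEM, 5% FBS.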
# Nrf2 inh = Nrf2 qHTS screen for inhibitors | A549 ARE-Fluc reporter, luciferase luminescence, 18-24 h | Potency, µM (doses to about 46 µM), inactives show at the highest dose activity change, negative = inhibition, hits mostly inhibitors | 360,000 compounds, 2.1% hits; note: potency is the fitted concentration of half-maximal effect; % is set by controls: 0 for no effect and ±100 for the full control effect; nearly all actives have a fitted effect of over 60% in size
#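 A549 ARE_Fluc cells (5000/well, 5% FBS OPTI-MEM) pre-incubated 2 h, then treated with compounds 18-24 h at 37C/5% CO2 in concentration-response. CellTiter-Fluor viability read first; BugLite luciferase luminescence after 15 min at room temperature gives Nrf2 activity.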
# Numbers without * were called inactive; ? = inconclusive; . = no result shown; ! = a repeat was not active; [ ] = dose if it differs, or a comment. Rows were chosen to be rich in hits. Some 2.3% of all compounds tested hit in one or more screens of this group. Unless noted, calls come from the whole dose curve; as a rule, active = well fitted curve in the direction sought with a large enough effect; inconclusive = small, poorly fitted or top-dose-only effect, or another doubt; inactive = no such curve, though single readings can be large; an effect the other way counts as inactive or inconclusive.
SMILES,IL-2 act,A549 viability,Nrf2 ARE act,Nrf2 inh
COc1cccc(NC(=O)Cn2c(=O)n(Cc3ccc(C(=O)NCc4ccc5c(c4)OCO5)cc3)c(=O)c3ccccc32)c1,.,-0.9%,-1.1%,-18.8%
COc1cccc(CCNC(=O)c2ccc(Cn3c(SCc4ccccc4)nc4cccnc43)cc2)c1,.,-26.4%,2.8%,?
Clc1ccc2nc(-c3ccco3)c(Cc3ccccc3)n2c1,-0.9,.,10µM*,.
COc1ccc(C2Nc3ccccc3C(=O)N2Cc2ccccn2)cc1COc1ccc(NC(C)=O)cc1 (configuration not stated),.,-11.0%,.,?
Cc1cc2nc(-c3cccc(Br)c3)c(Cc3ccccc3)n2c(C)c1Br,1.5,.,11.2µM*,.
Cc1cc(C)c(Cn2c(CCNC(=O)c3ccco3)nc3ccccc32)c(C)c1,.,-14.3%,5.3%,-20.1%
CC(=O)Nc1ccc(C2Nc3c(C)cc(C)cc3-c3cc(C)nn32)cc1 (configuration not stated),.,-11.8%,1.2%,-21.6%
CC1=NN(c2ccccc2)C(=O)/C1=C/C=C/C=C/N(C)C,2.0,10.3µM*,3.8%,?
N=c1ccn(CC(=O)c2ccc(-c3ccccc3)cc2)cc1,-1.4,?,6.1%,7.31µM*
CC(C)C[C@H](NC(=O)OC(C)(C)C)C(=O)N/N=C/c1ccc2nccnc2c1,0.4,10.3%,-0.1%,-24.0%
CC(=O)N1CCN(c2ccc(S(=O)(=O)N3CCOCC3)cc2[N+](=O)[O-])CC1,0.7,2.8%,-0.1%,1.0%
CC(=O)c1ccc(-c2csc3ncnc(Sc4nnnn4C)c23)cc1,.,-1.8%,.,?
CCOC(=O)c1c(Nc2cccc(C)c2)nnc(-c2ccccc2)c1-c1ccccc1,.,-16.0%,2.4%,18.4µM*
O=C(C1CCN(c2ncnc3c2nc2n3CCCCC2)CC1)N1CCN(c2ccccc2F)CC1,0.0,1.1%,0.5%,?
Cc1ccc(S(=O)(=O)Nc2ccc3c(c2)CCCN3C(=O)c2cccs2)cc1,.,-6.1%,-0.4%,.
O=C1C(=Cc2ccco2)CCCC1=Cc1ccco1,0.1,0.5%,3.16µM*,3.5%
CC(=O)c1cc2c(s1)c1cnn(Cc3ccccc3F)c(=O)c1n2C,.,9.5%,.,7.5%
COc1ccc(-c2noc(CSCC(=O)Nc3cc(OC)c(OC)c(OC)c3)n2)cc1OC,.,-1.8%,-1.2%,2.3%
CNC1=C(N(C(C)=O)c2ccc(Br)cc2)C(=O)c2ccccc2C1=O,-0.5,?,-3.3%,16.4µM*
Nc1nc(Cl)cc(N2CCC(c3cc(-c4ccc(Cl)cc4Cl)n[nH]3)CC2)n1,2.0,?,4.0%,10.3µM*
CCc1noc(C)c1C(=O)Oc1ccc(N(C)S(=O)(=O)c2ccccc2)cc1,-1.2,-9.4%,2.9%,16.4µM*
Cc1ccc(S(=O)(=O)Nc2nc3ccccc3nc2NCc2ccco2)cc1,-0.8,-4.1%,22.4µM*,?
CCN(CC)CCOC(=O)c1ccc(NC(=O)Cn2ncc3c2-c2cc(C)ccc2OC3)cc1,.,-9.1%,4.1%,7.8%
CC(C)C[C@H](NC(=O)c1nc[nH]c1C(=O)N[C@@H](CC(C)C)C(=O)OC(C)(C)C)C(=O)OC(C)(C)C,-4.3,?,11.9%,25.9µM*
Cc1cc(C)cc(S(=O)(=O)c2cnc3ccccc3n2)c1,-1.0,-4.2%,22.4µM*,8.8%
SMILES,IL-2 act,A549 viability,Nrf2 ARE act,Nrf2 inh
CNc1c2cccc(C)c2nc2c(C(=O)NCCN(C)C)cccc12,0.0,4.61µM*,-1.5%,1.46µM*
O=C(COc1ccc([N+](=O)[O-])cc1)N1CCC(c2nc3ccccc3s2)CC1,.,-25.5%,-1.1%,14.6µM*
O=C(NCC(c1cccnc1)N1CCN(c2ccccc2F)CC1)c1ccc(F)cc1 (configuration not stated),.,0.9%,1.0%,-1.4%
Cc1ccc(CCNC(=O)C2CCN(S(=O)(=O)c3ccc4c(c3)NC(=O)C(C)S4)CC2)cc1 (configuration not stated),-2.3,-24.9%,2.8%,16.4µM*
COc1ccc(CCN(C)C(=O)c2cccc(S(=O)(=O)NCc3ccccc3)c2)cc1OC,-1.5,-5.5%,2.4%,?
CCCCn1nc2cc(C(=O)NCc3cc(C(F)(F)F)cc(C(F)(F)F)c3)ccc2c1OCC,-2.1,-6.1%,-0.5%,18.4µM*
COc1ccccc1OCC(=O)NNC(=O)CCCC(=O)NNC(=O)COc1ccccc1OC,0.5,-1.4%,-0.8%,-11.3%
COc1ccc2[nH]cc(CCNC(=O)c3cnn(-c4ccc(C)cc4)c3C3CCN(C(=O)OC(C)(C)C)CC3)c2c1,.,-19.5%,-1.0%,14.6µM*
CC(=O)Nc1cccc(NC(=O)Nc2ccc(C(C)=O)cc2)c1,-2.2,9.7%,2.9%,4.7%
CCc1ccc2occ(CC(=O)Nc3c(C(=O)c4ccc(F)cc4)oc4ccccc34)c2c1,.,8.5%,0.7%,11.0%
CCOCCc1nn2c(=O)cc(COC(=O)c3ccccc3NC(=O)c3ccccc3F)nc2s1,.,2.9%,0.4%,.
CC(C)c1ccc(Nc2ncnc3c2c(-c2ccccc2)cn3-c2ccccc2)cc1,.,-1.7%,-0.6%,.
CC(C)(C)CC(=O)Nc1nnc(C(F)(F)F)s1,-3.0,-7.1%,0.2%,?
O=C(CSc1nc(-c2ccco2)cc(C(F)(F)F)n1)Nc1ccc(C(=O)N2CCCCC2)cc1,-0.2,-15.9%,0.0%,23.1µM*
CC(C)C(=O)Nc1nnc(-c2ccco2)s1,-4.1,-6.6%,10µM*,23.2%
CCCn1c2c(c(=N)c3c1CCC3)CCC2,1.5,-17.2%,-1.3%,7.31µM*
O=C(Nc1ccc(OC(F)(F)F)cc1)Nc1cccc([N+](=O)[O-])c1,-0.8,?,0.0%,20.6µM*
O=C(CCc1ccccc1)Nc1ncnc2c1C(c1ccccc1)c1c(ccc3ccccc13)O2 (configuration not stated),.,-7.4%,.,4.61µM*
CCOc1ccc(Nc2oc(-c3ccc(COc4ccc(OC)cc4)o3)nc2C#N)cc1,.,-6.5%,8.5%,-11.1%
O=C(O)CSc1c(-c2ccccc2)c2cc(Cl)ccc2[nH]c1=O,-2.4,9.6%,0.4%,6.8%
O=S1(=O)Nc2c(ccc3cccnc23)-c2ccccc21,-3.5,?,7.08µM*,?
COc1ccc(-c2nnc3n2N=C(c2c(OC)cccc2OC)CS3)c(OC)c1,.,8.0%,.,-14.3%
COc1ccc(N2CCN(C(CNC(=O)C(=O)NCc3cccnc3)c3ccco3)CC2)cc1 (configuration not stated),-1.0,-1.8%,-0.4%,6.8%

# Screening data: PubChem, National Center for Advancing Translational Sciences (NCATS)
